For some of these results: Results with a measured potency or affinity are listed apart.

Holding throughout (set-up): scale not given: direction of the effect not stated beside the values
Assay [1] addresses Protein translocase subunit SecA (Escherichia coli (strain K12)) (UniProt P10408). Description: Assay to Identify E. coli SecA ATPase Inhibitors. The settings on record: 30 µM. It counts as functional.
Assay [2] addresses T1, Ubiquitin-activating enzyme e1, putative (Leishmania donovani (strain BPK282A1)) (UniProt E9BSI1).
T1 sequence (whole entry): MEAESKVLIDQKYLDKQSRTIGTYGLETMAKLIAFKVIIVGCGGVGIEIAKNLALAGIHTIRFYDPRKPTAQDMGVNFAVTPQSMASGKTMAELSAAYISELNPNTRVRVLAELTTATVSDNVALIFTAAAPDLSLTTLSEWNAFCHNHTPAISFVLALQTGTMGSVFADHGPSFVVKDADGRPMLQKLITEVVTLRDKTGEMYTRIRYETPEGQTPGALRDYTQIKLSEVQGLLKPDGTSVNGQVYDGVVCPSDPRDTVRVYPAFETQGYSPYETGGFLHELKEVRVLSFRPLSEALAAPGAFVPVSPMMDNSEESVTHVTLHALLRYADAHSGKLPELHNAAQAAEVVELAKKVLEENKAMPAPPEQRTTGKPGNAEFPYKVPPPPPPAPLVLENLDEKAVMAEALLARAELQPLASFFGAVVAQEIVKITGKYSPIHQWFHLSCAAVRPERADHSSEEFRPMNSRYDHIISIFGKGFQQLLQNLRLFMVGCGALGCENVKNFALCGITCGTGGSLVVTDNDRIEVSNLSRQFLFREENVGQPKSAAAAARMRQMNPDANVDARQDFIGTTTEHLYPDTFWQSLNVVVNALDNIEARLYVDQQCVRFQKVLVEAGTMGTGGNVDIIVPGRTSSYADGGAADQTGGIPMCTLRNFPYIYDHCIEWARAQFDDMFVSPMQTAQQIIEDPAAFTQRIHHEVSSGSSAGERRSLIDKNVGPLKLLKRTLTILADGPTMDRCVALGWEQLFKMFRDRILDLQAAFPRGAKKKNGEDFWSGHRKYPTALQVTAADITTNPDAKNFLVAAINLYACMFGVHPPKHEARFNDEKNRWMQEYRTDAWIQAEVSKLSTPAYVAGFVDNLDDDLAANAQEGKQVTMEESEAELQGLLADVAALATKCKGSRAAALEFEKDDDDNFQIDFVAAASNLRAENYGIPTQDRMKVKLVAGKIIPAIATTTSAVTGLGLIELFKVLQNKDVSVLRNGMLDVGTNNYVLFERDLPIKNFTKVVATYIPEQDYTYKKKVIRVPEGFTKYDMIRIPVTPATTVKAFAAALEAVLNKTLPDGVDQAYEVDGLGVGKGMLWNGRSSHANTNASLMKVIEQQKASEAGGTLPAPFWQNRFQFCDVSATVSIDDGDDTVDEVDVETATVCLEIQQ
The assay can be described thus: Leishmania donovani Ubiquitin Activating Enzyme (LdE1). The assay is classed as functional. The settings on record: 30 µM.

For assay [3], the target named is AMP-activated protein kinase, AMPK (Homo sapiens) (UniProt P54646+O43741+P54619+Q9UGJ0+Q9Y478+Q13131+Q9UGI9). Description: AMP-dependent Kinase enzyme assay. An in vitro enzyme assay that detects ADP turnover that is directly proportional to AMPK activity. This uses naive AMPK that is activated during the assay with MK-8722. It counts as functional. The settings on record: 30 µM.

Assay [4] has as its target Sialic acid-binding Ig-like lectin 9 (Homo sapiens) (UniProt Q9Y336). The assay can be described thus: Hs-Siglec9 ALPHAscreen SOP 20170721. The settings on record: 10 µM. Background: In Alpha technology, singlet oxygen from a donor bead excites a nearby acceptor bead.
In assay [5] the test system is Trypanosoma cruzi. The assay can be described thus: Trypanosoma cruzi phosphomannomutase and mannose-1-phosphate guanylyltransferase assay. The assay is classed as functional. The settings on record: 10 µM.
Assay [6] has as its target T2, Arginase-2, mitochondrial (Homo sapiens) (UniProt P78540).
T2 sequence (whole entry): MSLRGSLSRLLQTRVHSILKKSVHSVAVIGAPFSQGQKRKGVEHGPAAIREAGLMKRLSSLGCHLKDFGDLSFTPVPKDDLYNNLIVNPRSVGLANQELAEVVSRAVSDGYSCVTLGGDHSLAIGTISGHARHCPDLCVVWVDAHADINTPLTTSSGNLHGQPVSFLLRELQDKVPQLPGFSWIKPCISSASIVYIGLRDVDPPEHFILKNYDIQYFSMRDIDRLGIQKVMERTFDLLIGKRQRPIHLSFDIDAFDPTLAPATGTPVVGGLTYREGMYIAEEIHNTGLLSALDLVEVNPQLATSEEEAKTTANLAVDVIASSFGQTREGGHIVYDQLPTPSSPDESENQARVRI
Description: in vitro enzyme assay to detect the production of urea directly proportional to the activity of Arginase II. Further: in the data most compounds retested in dose-response had high values. It counts as functional. The settings on record: 33.3 µM.

In assay [7] the target is T3, Proteasome subunit beta (Trypanosoma cruzi) (UniProt O96673).
T3 sequence (whole entry): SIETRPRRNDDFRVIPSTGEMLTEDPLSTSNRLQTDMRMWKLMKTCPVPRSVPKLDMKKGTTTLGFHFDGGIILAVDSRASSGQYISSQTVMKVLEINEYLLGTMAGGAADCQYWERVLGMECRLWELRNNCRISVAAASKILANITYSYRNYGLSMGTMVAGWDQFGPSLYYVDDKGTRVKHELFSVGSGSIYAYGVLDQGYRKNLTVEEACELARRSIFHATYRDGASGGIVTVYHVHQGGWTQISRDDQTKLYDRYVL
Description: Trypanosoma cruzi proteasome chymotrypsin-like activity (TcProtChymo) assay. Further: in the data most compounds retested in dose-response had high values. It counts as functional. The settings on record: 9.37 µM.

Assay [8] is filed under the species Homo sapiens. The assay can be described thus: To identify inhibition of the IFN signalling (Jak-Stat) pathway via expression of an eGFP reporter gene under the control of an IFN-stimulated response element (ISRE) containing MxA promoter. The assay is classed as functional. The settings on record: 30 µM. On the technique in general: A reporter such as luciferase makes a cellular process visible.

For assay [9], the target named is T4, Tyrosyl-tRNA synthetase, putative (Trypanosoma cruzi (strain CL Brener)) (UniProt Q4DSP6).
T4 sequence (whole entry): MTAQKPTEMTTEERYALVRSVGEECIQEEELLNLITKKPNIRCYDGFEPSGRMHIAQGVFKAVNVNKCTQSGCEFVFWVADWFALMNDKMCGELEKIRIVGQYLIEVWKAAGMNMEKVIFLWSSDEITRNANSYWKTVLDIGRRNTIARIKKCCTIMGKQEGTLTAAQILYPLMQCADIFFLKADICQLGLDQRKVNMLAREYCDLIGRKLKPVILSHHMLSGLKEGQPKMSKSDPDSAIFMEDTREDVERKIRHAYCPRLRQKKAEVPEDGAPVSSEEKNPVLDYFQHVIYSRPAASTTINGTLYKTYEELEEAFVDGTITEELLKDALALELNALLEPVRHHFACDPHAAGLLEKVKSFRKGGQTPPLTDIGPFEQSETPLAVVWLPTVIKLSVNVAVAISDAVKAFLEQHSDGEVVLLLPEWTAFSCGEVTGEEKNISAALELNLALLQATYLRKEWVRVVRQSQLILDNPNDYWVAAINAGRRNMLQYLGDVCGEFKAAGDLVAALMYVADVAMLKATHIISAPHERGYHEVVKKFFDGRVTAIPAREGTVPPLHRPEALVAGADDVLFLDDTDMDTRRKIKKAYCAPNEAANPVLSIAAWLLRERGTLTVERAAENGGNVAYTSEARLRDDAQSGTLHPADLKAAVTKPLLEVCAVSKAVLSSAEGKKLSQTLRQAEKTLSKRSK
The assay can be described thus: Trypanosoma cruzi tyrosyl tRNA synthetase (TcYRS) _High Tyrosine SOP. Further: in the data most compounds retested in dose-response had high values. The settings on record: 30 µM. It counts as functional.

Assay [10] deals with T4, Tyrosyl-tRNA synthetase, putative (Trypanosoma cruzi (strain CL Brener)). Description: Trypanosoma cruzi tyrosyl tRNA synthetase (TcYRS) SOP. It counts as functional. The settings on record: 30 µM.
The target in assay [11] is Chromo domain-containing protein 1 (Saccharomyces cerevisiae (strain ATCC 204508 / S288c) (Baker's yeast)) (UniProt P32657). The assay can be described thus: ScCHD-1 Enzyme Inhibition Assay. Further: in the data most compounds retested in dose-response had high values. It counts as functional. The settings on record: 30 µM.
Chain of Chromo domain-containing protein 1 (Saccharomyces cerevisiae (strain ATCC 204508 / S288c) (Baker's yeast)) (P32657 whole entry, the tested form may be a part): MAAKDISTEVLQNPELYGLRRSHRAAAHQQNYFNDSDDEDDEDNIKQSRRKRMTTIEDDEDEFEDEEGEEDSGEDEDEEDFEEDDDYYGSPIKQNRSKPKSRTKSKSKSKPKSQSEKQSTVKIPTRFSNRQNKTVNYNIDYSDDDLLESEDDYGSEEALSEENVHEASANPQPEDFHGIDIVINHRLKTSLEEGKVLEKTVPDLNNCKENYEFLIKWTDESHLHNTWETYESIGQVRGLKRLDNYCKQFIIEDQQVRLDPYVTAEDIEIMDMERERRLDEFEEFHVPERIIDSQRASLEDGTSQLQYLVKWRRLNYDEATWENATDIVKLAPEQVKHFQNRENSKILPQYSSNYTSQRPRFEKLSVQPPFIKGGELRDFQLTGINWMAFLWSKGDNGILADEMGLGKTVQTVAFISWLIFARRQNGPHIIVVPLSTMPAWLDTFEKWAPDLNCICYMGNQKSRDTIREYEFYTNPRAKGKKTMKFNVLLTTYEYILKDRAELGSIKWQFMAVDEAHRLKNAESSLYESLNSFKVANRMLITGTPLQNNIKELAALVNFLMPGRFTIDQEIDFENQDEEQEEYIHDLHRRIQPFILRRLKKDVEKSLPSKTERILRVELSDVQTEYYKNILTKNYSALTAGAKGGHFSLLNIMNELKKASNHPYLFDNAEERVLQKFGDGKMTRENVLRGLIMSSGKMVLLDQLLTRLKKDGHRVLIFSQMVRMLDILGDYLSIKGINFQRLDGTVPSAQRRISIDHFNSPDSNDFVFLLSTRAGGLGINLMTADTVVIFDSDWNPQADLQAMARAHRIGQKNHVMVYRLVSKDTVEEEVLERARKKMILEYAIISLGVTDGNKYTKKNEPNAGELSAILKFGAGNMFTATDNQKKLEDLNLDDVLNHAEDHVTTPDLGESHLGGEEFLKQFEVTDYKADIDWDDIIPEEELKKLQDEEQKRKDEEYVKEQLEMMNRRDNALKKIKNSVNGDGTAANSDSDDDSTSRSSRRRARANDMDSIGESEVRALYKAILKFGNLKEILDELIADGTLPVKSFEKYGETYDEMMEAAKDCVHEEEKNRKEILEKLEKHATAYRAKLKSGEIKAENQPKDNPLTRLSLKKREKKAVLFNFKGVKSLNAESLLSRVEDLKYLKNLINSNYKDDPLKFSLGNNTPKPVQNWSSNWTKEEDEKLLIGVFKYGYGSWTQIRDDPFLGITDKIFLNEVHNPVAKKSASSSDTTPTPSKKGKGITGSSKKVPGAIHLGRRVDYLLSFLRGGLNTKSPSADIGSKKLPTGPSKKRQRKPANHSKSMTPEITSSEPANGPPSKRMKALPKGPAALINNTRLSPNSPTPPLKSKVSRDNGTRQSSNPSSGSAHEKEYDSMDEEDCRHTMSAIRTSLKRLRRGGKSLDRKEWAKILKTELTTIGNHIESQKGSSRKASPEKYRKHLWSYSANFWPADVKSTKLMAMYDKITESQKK

Chain of Sialic acid-binding Ig-like lectin 9 (Homo sapiens) (Q9Y336 whole entry): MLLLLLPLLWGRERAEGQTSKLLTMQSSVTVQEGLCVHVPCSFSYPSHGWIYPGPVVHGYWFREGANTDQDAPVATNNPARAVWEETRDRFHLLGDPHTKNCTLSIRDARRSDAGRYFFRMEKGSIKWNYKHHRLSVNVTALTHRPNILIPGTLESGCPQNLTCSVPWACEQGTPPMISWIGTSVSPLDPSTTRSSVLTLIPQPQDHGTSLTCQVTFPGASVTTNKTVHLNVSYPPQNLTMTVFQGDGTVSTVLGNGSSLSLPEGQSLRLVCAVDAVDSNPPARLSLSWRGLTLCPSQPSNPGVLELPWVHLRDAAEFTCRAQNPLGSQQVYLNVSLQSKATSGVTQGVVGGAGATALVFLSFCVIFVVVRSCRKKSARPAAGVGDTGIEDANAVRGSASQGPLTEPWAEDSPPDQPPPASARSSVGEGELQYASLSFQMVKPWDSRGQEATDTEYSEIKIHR
Chain of Protein translocase subunit SecA (Escherichia coli (strain K12)) (P10408 whole entry): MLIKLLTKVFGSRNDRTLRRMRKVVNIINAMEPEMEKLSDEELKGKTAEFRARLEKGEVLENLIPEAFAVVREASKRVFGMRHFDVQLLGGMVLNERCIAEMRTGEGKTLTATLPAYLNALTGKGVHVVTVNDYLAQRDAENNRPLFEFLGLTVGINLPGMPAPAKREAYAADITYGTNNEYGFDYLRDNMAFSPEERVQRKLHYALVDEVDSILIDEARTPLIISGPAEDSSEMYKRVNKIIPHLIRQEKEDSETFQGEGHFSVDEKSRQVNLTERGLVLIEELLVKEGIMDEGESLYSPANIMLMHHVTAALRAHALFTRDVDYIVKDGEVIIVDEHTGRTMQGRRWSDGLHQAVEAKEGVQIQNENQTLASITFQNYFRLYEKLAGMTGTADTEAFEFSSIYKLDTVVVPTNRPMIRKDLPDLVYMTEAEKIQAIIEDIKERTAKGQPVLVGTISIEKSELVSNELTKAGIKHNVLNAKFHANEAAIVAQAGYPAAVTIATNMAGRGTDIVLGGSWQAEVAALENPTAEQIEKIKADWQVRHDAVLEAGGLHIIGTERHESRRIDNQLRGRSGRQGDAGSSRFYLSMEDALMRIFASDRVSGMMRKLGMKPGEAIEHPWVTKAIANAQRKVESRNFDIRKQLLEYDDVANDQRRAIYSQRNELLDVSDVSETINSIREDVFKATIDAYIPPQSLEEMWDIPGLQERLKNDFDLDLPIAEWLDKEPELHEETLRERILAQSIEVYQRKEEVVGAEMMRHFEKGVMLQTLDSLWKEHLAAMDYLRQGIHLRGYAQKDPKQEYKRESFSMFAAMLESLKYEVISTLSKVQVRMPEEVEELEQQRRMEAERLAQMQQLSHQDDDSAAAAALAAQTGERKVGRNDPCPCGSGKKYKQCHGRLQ

Consider `N#Cc1cnn(-c2ccc(C(=O)Nc3ccccn3)cc2)c1N`, for which the Percent Effect in assay [1] is -1.12%; in assay [2], 17.7%; in assay [3], 3.05%; in [4], -10.6%; in assay [5], 7.65%; in assay [6], -6.46%. Moreover, the Percent Effect in assay [7] is 19.7%; in assay [8], 8.19%; in assay [9] it was 13.3%; in [10], 29.1%; in assay [11], -3.72%.

As for `Cc1ccccc1-c1cncc(C2CCN(C)CC2)n1`, the Percent Effect in assay [1] was -3.38%; in assay [2], -6.76%; in [3] it was 8.25%; in [4], 2.29%; in [5], 5.73%; in assay [6] it was -1.62%. The Percent Effect is -0.624% in assay [7]; -1.24% in [8]; 5.38% in [9]; 3.9% in assay [10]; -11.8% in assay [11].

For the compound `CCn1ncc2c1C(COCC1CC1)CN(C(=O)c1cccs1)C2` (stereo not drawn), the Percent Effect was 1.75% in assay [1]; 24.7% in [2]; -1.43% in [3]; 2.69% in assay [4]; -0.794% in assay [5]; -6.39% in assay [6]. Further, the Percent Effect in assay [7] was 13.6%; in assay [8], 21.1%; in [9], 7.29%; in assay [10] it was 13.6%; in assay [11] it was -3.6%.

Regarding `Cc1cc(C2CCCN(CCCNS(C)(=O)=O)C2)n[nH]1` (stereo not drawn), the Percent Effect in assay [1] was -3.61%; in [2], 2.53%; in assay [3] it was -4.24%; in assay [4] it was 13.7%; in [5] it was -0.283%; in assay [6], -2.66%. The Percent Effect in assay [7] is -2.7%; in assay [8], -2.96%; in [9], 5.42%; in assay [10], 3.8%; in [11], -0.769%.

As to `COc1ccc(C)cc1S(=O)(=O)NCC(c1cccn1C)N(C)C` (stereo not drawn), the Percent Effect was -6.79% in assay [1]; 8.22% in assay [2]; -12.1% in assay [3]; 2.18% in assay [4]; -5.49% in assay [5]; 1.36% in assay [6]. The Percent Effect in assay [7] is 12.2%; in assay [8] it was 6.68%; in assay [9], 5.38%; in assay [10], 10%; in [11], 104%.

With `CC(C)Nc1ncnc2c1CCN(C(=O)Cc1ccccn1)CC2`, the Percent Effect is -6.13% in assay [1]; 1.33% in assay [2]; -12.1% in assay [3]; -2.69% in assay [4]; -6.48% in assay [5]; -10.4% in assay [6]. In addition, the Percent Effect in assay [7] is 10.3%; in assay [8] it was -12.6%; in assay [9], -2.12%; in assay [10] it was -2.56%; in assay [11] it was -11%.

On to `Cc1cc(C[S+]([O-])CC(=O)Nc2c(C)cccc2C)no1` (stereo not drawn), for which the Percent Effect in [1] is -7.01%; in assay [2], 18.2%; in [3], 15.8%; in [4] it was 7.26%; in assay [5] it was 0.187%; in assay [6], 4.63%. Moreover, the Percent Effect in assay [7] was 2.03%; in assay [8], 5.44%; in assay [9], 8.74%; in [10], 9.76%; in assay [11], -3.01%.

Regarding `COc1ccc(CN2CCn3c(CNS(C)(=O)=O)nnc3C2)cc1`, the Percent Effect in [1] was -9.41%; in [2], 5.41%; in assay [3] it was -37.8%; in assay [4], -5.71%; in [5], -16.5%; in assay [6] it was -3.5%. Further, the Percent Effect is 2.77% in [7]; 14.7% in assay [8]; 0% in assay [9]; 5.13% in assay [10]; 1% in assay [11].

(Values after ChEMBL document CHEMBL3988442, “University of Dundee, Small-Polar-MMV Screening Library” (2021).)
